Assay results: PubChem BioAssay AID1159580 (chemical genetic matrix, 2015)
In all, about 5,500 compounds went through this assay and about 2,000 (36%) were called active. Roughly 18% stayed inconclusive and do not appear here. No stated cut-off is given here; in the data, active means normalized growth mostly below about 0.91 (no sharp cut-off); inconclusive means no clear call, values can overlap the other calls; inactive means mostly above about 0.92. Some of the results follow.

Experiment: chemical genetic growth profiling, strain panel (AID 1159580);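 further: tested at 20 µM; growth read once vehicle control cultures reached saturation at 30 °C; 1 = growth at the plate median or of vehicle wells; lower values mean less growth of the strain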
Conditions: growth OD
[1] = S. cerevisiae deletion strains, locus YDL101C, strain DUN1, active compounds read low
[2] = S. cerevisiae deletion strains, locus YHR030C, strain SLT2, active compounds read low
[3] = S. cerevisiae deletion strains, locus YJL095W, strain BCK1, active compounds read low
[4] = S. cerevisiae deletion strains, locus YOR061W, strain CKA2, active compounds read low

Measured: normalized growth

NC(=O)c1ccc[n+]([C@@H]2O[C@H](COP(=O)([O-])OP(=O)(O)OC[C@H]3O[C@@H](n4cnc5c(N)ncnc54)[C@H](OP(=O)(O)O)[C@@H]3O)[C@@H](O)[C@H]2O)c1
inactive: S. cerevisiae deletion strains, locus YAL013W, strain DEP1, active compounds read low 1.02 | S. cerevisiae deletion strains, locus YBR021W, strain FUR4, active compounds read low 1 | S. cerevisiae deletion strains, locus YBR229C, strain ROT2, active compounds read low 1.03 | S. cerevisiae deletion strains, locus YCL029C, strain bik1, active compounds read low 1 | S. cerevisiae deletion strains, locus YDL035C, strain GPR1, active compounds read low 1.06 | S. cerevisiae deletion strains, locus YDL074C, strain BRE1, active compounds read low 1.02 | [1] 1.02 | S. cerevisiae deletion strains, locus YDL134C, strain PPH21, active compounds read low 1.02 | S. cerevisiae deletion strains, locus YDL185W, strain tfp1, active compounds read low 0.994 | S. cerevisiae deletion strains, locus YDL192W, strain arf1, active compounds read low 1.01 | S. cerevisiae deletion strains, locus YDR101C, strain arx1, active compounds read low 1.01 | S. cerevisiae deletion strains, locus YDR150W, strain NUM1, active compounds read low 1.02 | S. cerevisiae deletion strains, locus YDR162C, strain NBP2, active compounds read low 1.03 | S. cerevisiae deletion strains, locus YDR318W, strain mcm21, active compounds read low 1.01 | S. cerevisiae deletion strains, locus YDR388W, active compounds read low 0.985 | S. cerevisiae deletion strains, locus YDR502C, strain sam2, active compounds read low 1.03 | S. cerevisiae deletion strains, locus YEL061C, strain CIN8, active compounds read low 1.02 | S. cerevisiae deletion strains, locus YER110C, active compounds read low 1 | S. cerevisiae deletion strains, locus YER155C, strain BEM2, active compounds read low 1 | S. cerevisiae deletion strains, locus YER167W, strain BCK2, active compounds read low 1.04 | S. cerevisiae deletion strains, locus YGL078C, strain dbp3, active compounds read low 0.995 | S. cerevisiae deletion strains, locus YGL086W, strain mad1, active compounds read low 1.04 | S. cerevisiae deletion strains, locus YGL248W, strain PDE1, active compounds read low 1.02 | S. cerevisiae deletion strains, locus YGR078C, strain PAC10, active compounds read low 1.04 | S. cerevisiae deletion strains, locus YGR135W, strain pre9, active compounds read low 1.02 | S. cerevisiae deletion strains, locus YGR229C, strain SMI1, active compounds read low 1.03 | S. cerevisiae deletion strains, locus YGR252W, strain gcn5, active compounds read low 1.03 | [2] 1.01 | S. cerevisiae deletion strains, locus YHR079C, strain IRE1 (second series), active compounds read low 1.01 | S. cerevisiae deletion strains, locus YHR094C, strain hxt1, active compounds read low 0.995 | S. cerevisiae deletion strains, locus YHR129C, strain ARP1, active compounds read low 1.02 | S. cerevisiae deletion strains, locus YHR200W, strain rpn10, active compounds read low 1 | S. cerevisiae deletion strains, locus YIL066C, strain RNR3, active compounds read low 1.03 | S. cerevisiae deletion strains, locus YIL073C, strain SPO22, active compounds read low 1.02 | S. cerevisiae deletion strains, locus YIL125W, strain kgd1, active compounds read low 0.981 | S. cerevisiae deletion strains, locus YIR030C, strain dcg1, active compounds read low 0.996 | [3] 1.03 | S. cerevisiae deletion strains, locus YJL134W, strain LCB3, active compounds read low 1.01 | S. cerevisiae deletion strains, locus YJL168C, strain set2, active compounds read low 0.996 | S. cerevisiae deletion strains, locus YJL187C, strain SWE1 (second series), active compounds read low 1.03 | S. cerevisiae deletion strains, locus YJR043C, strain POL32, active compounds read low 1.03 | S. cerevisiae deletion strains, locus YJR075W, strain HOC1, active compounds read low 1.05 | S. cerevisiae deletion strains, locus YKL009W, strain mrt4, active compounds read low 1.02 | S. cerevisiae deletion strains, locus YKL068W, active compounds read low 0.999 | S. cerevisiae deletion strains, locus YKL085W, strain MDH1 (second series), active compounds read low 0.99 | S. cerevisiae deletion strains, locus YKL085W, strain MDH1, active compounds read low 0.99 | S. cerevisiae deletion strains, locus YKL190W, strain CNB1, active compounds read low 1.01 | S. cerevisiae deletion strains, locus YKR001C, strain vps1, active compounds read low 0.996 | S. cerevisiae deletion strains, locus YLR039C, strain RIC1, active compounds read low 1.04 | S. cerevisiae deletion strains, locus YLR058C, strain SHM2, active compounds read low 1.02 | S. cerevisiae deletion strains, locus YLR102C, strain apc9, active compounds read low 0.99 | S. cerevisiae deletion strains, locus YLR262C, strain YPT6, active compounds read low 1.08 | S. cerevisiae deletion strains, locus YLR268W, strain sec22, active compounds read low 0.949 | S. cerevisiae deletion strains, locus YLR330W, strain CHS5, active compounds read low 1.01 | S. cerevisiae deletion strains, locus YLR342W, strain FKS1 (second series), active compounds read low 1.04 | S. cerevisiae deletion strains, locus YLR371W, strain rom2, active compounds read low 0.987 | S. cerevisiae deletion strains, locus YLR418C, strain cdc73, active compounds read low 1.04 | S. cerevisiae deletion strains, locus YML016C, strain PPZ1, active compounds read low 1.02 | S. cerevisiae deletion strains, locus YML032C, strain rad52, active compounds read low 0.979 | S. cerevisiae deletion strains, locus YML124C, strain tub3, active compounds read low 0.991 | S. cerevisiae deletion strains, locus YMR078C, strain ctf18, active compounds read low 0.995 | S. cerevisiae deletion strains, locus YMR223W, strain ubp8, active compounds read low 1.04 | S. cerevisiae deletion strains, locus YMR263W, strain SAP30, active compounds read low 1.04 | S. cerevisiae deletion strains, locus YMR307W, strain GAS1, active compounds read low 1.07 | S. cerevisiae deletion strains, locus YNL067W, strain RPL9B, active compounds read low 1.04 | S. cerevisiae deletion strains, locus YNL128W, strain TEP1, active compounds read low 1.05 | S. cerevisiae deletion strains, locus YNL153C, strain GIM3, active compounds read low 1.02 | S. cerevisiae deletion strains, locus YNL233W, strain BNI4, active compounds read low 1.03 | S. cerevisiae deletion strains, locus YNL250W, strain rad50, active compounds read low 0.995 | S. cerevisiae deletion strains, locus YNL271C, strain bni1, active compounds read low 0.993 | S. cerevisiae deletion strains, locus YNL298W, strain CLA4, active compounds read low 0.989 | S. cerevisiae deletion strains, locus YNL307C, strain MCK1, active compounds read low 1.01 | S. cerevisiae deletion strains, locus YNL322C, strain KRE1, active compounds read low 1.01 | S. cerevisiae deletion strains, locus YNR052C, strain pop2, active compounds read low 0.991 | S. cerevisiae deletion strains, locus YOL006C, strain TOP1, active compounds read low 1.03 | S. cerevisiae deletion strains, locus YOL012C, strain htz1 0.919 | S. cerevisiae deletion strains, locus YOL147C, strain pex11, active compounds read low 0.995 | [4] 1.02 | S. cerevisiae deletion strains, locus YOR069W, strain VPS5, active compounds read low 1.01 | S. cerevisiae deletion strains, locus YOR136W, strain idh2, active compounds read low 1.01 | S. cerevisiae deletion strains, locus YOR144C, strain elg1, active compounds read low 0.984 | S. cerevisiae deletion strains, locus YOR184W, strain ser1, active compounds read low 1.02 | S. cerevisiae deletion strains, locus YOR316C, strain cot1, active compounds read low 0.997 | S. cerevisiae deletion strains, locus YPL055C, strain LGE1, active compounds read low 1.05 | S. cerevisiae deletion strains, locus YPL241C, strain CIN2, active compounds read low 1.02 | S. cerevisiae deletion strains, locus YPR119W, strain clb2, active compounds read low 0.986 | S. cerevisiae deletion strains, locus YPR141C, strain kar3, active compounds read low 0.978 | S. cerevisiae deletion strains, locus YPR163C, strain tif3, active compounds read low 0.997 | S. cerevisiae deletion strains, locus YPR167C, strain met16, active compounds read low 0.99 | S. cerevisiae deletion strains, strain wtn01, active compounds read low 1 | S. cerevisiae strains, strain wild type, active compounds read low 1.03

C/C(Cc1nnn(-c2cc(C)on2)n1)=N/OC(=O)Nc1ccc(Cl)cc1
active: [2] 0.733 | S. cerevisiae deletion strains, locus YJR066W, strain TOR1 (second series), active compounds read low 0.6 | S. cerevisiae deletion strains, locus YLR113W, strain HOG1, active compounds read low 0.826
inactive: S. cerevisiae deletion strains, locus YAR019C, strain CDC15, active compounds read low 0.989 | S. cerevisiae deletion strains, locus YBL105C, strain PKC1, active compounds read low 0.978 | S. cerevisiae deletion strains, locus YBR135W, strain CKS1, active compounds read low 0.988 | S. cerevisiae deletion strains, locus YBR136W, strain MEC1, active compounds read low 0.985 | S. cerevisiae deletion strains, locus YBR160W, strain CDC28, active compounds read low 0.993 | S. cerevisiae deletion strains, locus YDL017W, strain CDC7, active compounds read low 0.974 | S. cerevisiae deletion strains, locus YDL028C, strain MPS1, active compounds read low 0.989 | [1] 1 | S. cerevisiae deletion strains, locus YDL108W, strain KIN28, active compounds read low 0.982 | S. cerevisiae deletion strains, locus YDL132W, strain cdc53, active compounds read low 0.975 | S. cerevisiae deletion strains, locus YDL214C, strain PRR2, active compounds read low 0.956 | S. cerevisiae deletion strains, locus YDR052C, strain DBF4, active compounds read low 0.988 | S. cerevisiae deletion strains, locus YDR054C, strain cdc34, active compounds read low 0.975 | S. cerevisiae deletion strains, locus YDR226W, strain ADK1, active compounds read low 0.97 | S. cerevisiae deletion strains, locus YDR477W, strain SNF1, active compounds read low 0.899 | S. cerevisiae deletion strains, locus YER123W, strain YCK3, active compounds read low 0.954 | S. cerevisiae deletion strains, locus YER133W, strain GLC7, active compounds read low 0.95 | S. cerevisiae deletion strains, locus YFL009W, strain cdc4, active compounds read low 0.98 | S. cerevisiae deletion strains, locus YFL029C, strain CAK1, active compounds read low 0.992 | S. cerevisiae deletion strains, locus YFR003C, strain YPI1, active compounds read low 0.979 | S. cerevisiae deletion strains, locus YFR019W, strain FAB1, active compounds read low 0.989 | S. cerevisiae deletion strains, locus YFR028C, strain CDC14, active compounds read low 0.975 | S. cerevisiae deletion strains, locus YGR040W, strain KSS1, active compounds read low 0.941 | S. cerevisiae deletion strains, locus YGR052W, strain FMP48, active compounds read low 0.971 | S. cerevisiae deletion strains, locus YGR092W, strain DBF2, active compounds read low 0.877 | S. cerevisiae deletion strains, locus YHR079C, strain IRE1, active compounds read low 0.754 | S. cerevisiae deletion strains, locus YHR082C, strain KSP1, active compounds read low 1.05 | S. cerevisiae deletion strains, locus YHR205W, strain SCH9, active compounds read low 0.787 | S. cerevisiae deletion strains, locus YIL147C, strain SLN1, active compounds read low 0.973 | [3] 0.793 | S. cerevisiae deletion strains, locus YJL128C, strain PBS2, active compounds read low 0.921 | S. cerevisiae deletion strains, locus YJL157C, strain FAR1, active compounds read low 0.956 | S. cerevisiae deletion strains, locus YJR016C, strain ILV3, active compounds read low 0.977 | S. cerevisiae deletion strains, locus YJR066W, strain TOR1, active compounds read low 0.992 | S. cerevisiae deletion strains, locus YKL048C, strain ELM1, active compounds read low 0.994 | S. cerevisiae deletion strains, locus YKL067W, strain YNK1, active compounds read low 0.946 | S. cerevisiae deletion strains, locus YKL101W, strain HSL1, active compounds read low 0.929 | S. cerevisiae deletion strains, locus YKL193C, strain SDS22, active compounds read low 0.977 | S. cerevisiae deletion strains, locus YKL203C, strain TOR2, active compounds read low 1.03 | S. cerevisiae deletion strains, locus YLR133W, strain CKI1, active compounds read low 0.96 | S. cerevisiae deletion strains, locus YLR403W, strain SFP1, active compounds read low 0.933 | S. cerevisiae deletion strains, locus YML070W, strain DAK1, active compounds read low 0.944 | S. cerevisiae deletion strains, locus YMR001C, strain CDC5, active compounds read low 0.983 | S. cerevisiae deletion strains, locus YMR205C, strain PFK2 (second series), active compounds read low 0.936 | S. cerevisiae deletion strains, locus YMR277W, strain FCP1, active compounds read low 0.978 | S. cerevisiae deletion strains, locus YNL006W, strain LST8, active compounds read low 0.98 | S. cerevisiae deletion strains, locus YNL020C, strain ARK1, active compounds read low 0.923 | S. cerevisiae deletion strains, locus YNL161W, strain CBK1, active compounds read low 0.973 | S. cerevisiae deletion strains, locus YNL183C, strain NPR1, active compounds read low 0.977 | S. cerevisiae deletion strains, locus YNL207W, strain RIO2, active compounds read low 0.981 | S. cerevisiae deletion strains, locus YNL222W, strain SSU72, active compounds read low 0.993 | S. cerevisiae deletion strains, locus YNL307C, strain MCK1 (second series), active compounds read low 0.907 | S. cerevisiae deletion strains, locus YOL078W, strain AVO1, active compounds read low 0.986 | S. cerevisiae deletion strains, locus YOL136C, strain PFK27, active compounds read low 0.946 | [4] 0.988 | S. cerevisiae deletion strains, locus YOR119C, strain RIO1, active compounds read low 1.01 | S. cerevisiae deletion strains, locus YOR231W, strain MKK1, active compounds read low 0.954 | S. cerevisiae deletion strains, locus YOR329C, strain SCD5, active compounds read low 0.982 | S. cerevisiae deletion strains, locus YPL031C, strain PHO85, active compounds read low 0.924 | S. cerevisiae deletion strains, locus YPL153C, strain RAD53, active compounds read low 0.953 | S. cerevisiae deletion strains, locus YPL204W, strain HRR25, active compounds read low 0.954 | S. cerevisiae deletion strains, locus YPL209C, strain IPL1, active compounds read low 0.985 | S. cerevisiae deletion strains, locus YPL256C, strain CLN2, active compounds read low 0.86 | S. cerevisiae deletion strains, locus YPR025C, strain CCL1, active compounds read low 0.991 | S. cerevisiae deletion strains, locus YPR106W, strain ISR1, active compounds read low 0.98 | S. cerevisiae deletion strains, locus YPR111W, strain DBF20, active compounds read low 0.975 | S. cerevisiae deletion strains, strain NNK1, active compounds read low 0.967 | S. cerevisiae deletion strains, strain TSCII, active compounds read low 0.98
